These results are taken from PubChem BioAssay (NCI).

Molecules are shown by their SMILES. This is part of a sample that, as a whole, favours compounds with a hit. Of some 83,000 tested, about 20% had one in any assay.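 Single-dose data. Exposure time 48 hours. Values below 10 considered active.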 Activity calls are given as the source filed them.

For the assay, the system named is SW-620 colon. The assay is described as follows: NCI-60 one-dose screen, 48 h (100 = growth as untreated, 0 = no growth, -100 = all killed). The settings on record: 10 µM unless noted.
For the compound `COC12C=C/C(=C(/C(=O)OCc3ccncn3)C(=O)CCCCCCCCC3(OC)C=C/C(=C(/C(=O)OCc4ccncn4)C(=O)CCCCCCCC1)O3)O2`, the growth is 12.9% (inactive). As to `CN(/C(N)=N/N=C/c1c2ccccc2cc2ccccc12)C1CCCCC1`, the growth was 58.6% (inactive).

`Cn1cc(-c2csc(-c3c[nH]c4ccc(Br)cc34)n2)c2ccnc(Cl)c21`: the growth is 8.27% (active). Consider `COC(=O)c1nc(-c2ccc(C)cc2)oc1S(=O)(=O)c1cccc(OC)c1`, for which the growth was 65.5% (inactive).

For the compound `CCCCn1c(=O)[nH]c(N)c([C@@H]2c3c([nH]c(=O)n(CCCC)c3=O)Oc3ccc4ccccc4c32)c1=O`, the growth is -67.9% (active).

Turning to `O=C(O)c1cn(C2CC2)c2cc(N3CCN(C(=O)N(c4ccccc4)c4nc(-c5ccccc5)cs4)CC3)c(F)cc2c1=O`, the growth was 20.7% (inactive).

On to `CCC(C)(C)C(=O)O[C@H]1C[C@@H](C)C=C2C=C[C@H](C)[C@H](CC[C@@H]3CC(SCCN)CC(=O)O3)[C@H]21` (stereo partly drawn), for which the growth was 81.8% (inactive). For the compound `COc1cc(OC)c(NC(=O)c2cc3ccccc3cc2O)cc1Cl`, the growth is 21.9% (inactive). For the compound `O=C(Nc1cccc2ccccc12)NC1CC1`, the growth is 105% (inactive). As to `COc1ccc(C(=O)c2cc3c(N)c(C(=O)Nc4ccc(C)cc4)sc3nc2C)cc1`, the growth is 28.3% (inactive). For the compound `CCCCCCCCCCCCCCCCCCOc1ccccc1CC(=O)OCC[N+](C)(C)C`, the growth is 23.9% (inactive).

For `C=CC[Se]C(=O)Cc1c(C)n(C(=O)c2ccc(Cl)cc2)c2ccc(OC)cc12`, the growth was 5.69% (active). On to `Cc1cc(N2CCCCC2)cc(C)c1-c1csc(NC(=O)c2ccncc2)n1`, for which the growth is 69.9% (inactive).
